In PubChem BioAssay (NCI) one finds growth data, which are given here for eight compounds.

What all share (assay): NCI-60 one-dose screen, 48 h (100 = growth as untreated, 0 = no growth, -100 = all killed)
Conditions in all cases: 10 µM unless noted

Assay [1] concerns NCI-H23 lung.
Assay [2] has as its system NCI-H226 lung.
Assay [3] deals with NCI-H322M lung.
Assay [4] concerns HOP-62 NSCLC.
In assay [5] the test system is NCI-H460 lung.
For assay [6], the system named is HOP-92 NSCLC.
Assay [7] concerns NCI-H522 lung.
Assay [8] has as its system A549/ATCC NSCLC.
Assay [9] has as its system 786-0 renal.
For assay [10], the system named is COLO 205 colon.
For assay [11], the system named is DU-145 prostate.
Assay [12] concerns K-562 leukemia.
Assay [13] relates to MALME-3M melanoma.
The subject of assay [14] is MDA-MB-231 breast.
In assay [15] the test system is RXF 393 renal.
In assay [16] the test system is SF-268 CNS.
In assay [17] the test system is SF-295 CNS.
Assay [18] has as its system SF-539 CNS.
Assay [19] relates to UACC-257 melanoma.
The subject of assay [20] is M14 melanoma.

This is part of a sample that, as a whole, favours compounds with a hit. Of some 83,000 tested, about 20% had one in any assay.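 Single-dose data. Exposure time 48 hours. Values below 10 considered active.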 Values without a mark were called inactive. Activity calls are given as the source filed them.

In the case of `CC1CCN(CCCCCOc2ccc3oc4cc(Cl)ccc4c(=O)c3c2)CC1`, the growth was 87.7% in assay [1]; 113% in [2]; 73.8% in assay [3]; 82.2% in [4]; 36.3% in [5]; 93.6% in assay [6]. Further, the growth in assay [7] was 69.9%; in assay [8] it was 68.6%; in assay [9] it was 65.1%; in assay [10], 36.6%; in assay [11], 83.7%; in assay [12] it was 5.17% (active). Moreover, the growth in [13] was 9.78% (active); in [14] it was 44.3%; in assay [15], 52.8%; in assay [16], 68.1%; in [17], 78.2%; in assay [18], 40.6%. Also, the growth was -38.8% (active) in [19] and -50.1% (active) in assay [20].

In the case of `O=C(CCCCCCCCC(=O)Nc1cccc(C2=NCCN2)c1)Nc1cccc(C2=NCCN2)c1`, the growth in [1] was 75.8%; in assay [2], 101%; in assay [3], 105%; in [4] it was 102%; in assay [5], 93.6%; in assay [6] it was 90.5%. The growth is 70.3% in assay [7]; 96.6% in [8]; 100% in [9]; 92.2% in assay [10]; 99.8% in [11]; 73.1% in assay [12]. The growth in assay [13] is 69.8%; in [14], 101%; in [15] it was 108%; in assay [16], 103%; in [17] it was 99.9%; in assay [18], 108%. In addition, the growth was 95.6% in [19] and 97.1% in assay [20].

With `C=C1C(=O)O[C@H]2[C@H]1CC/C(COC(=O)c1cc3ccccc3o1)=C\CC[C@@]1(C)O[C@@H]21`, the growth was 32.8% in assay [1]; 45.6% in assay [2]; 78.1% in [3]; 42.7% in assay [4]; 42.2% in [5]; -52.7% (active) in assay [6]. For the same compound, the growth in [7] is -58.2% (active); in assay [8], 51.4%; in [9] it was -19.1% (active); in [10], -65.6% (active); in assay [11], -24.2% (active); in [12], -2.5% (active). The growth in assay [13] is -70.3% (active); in assay [14], -38.8% (active); in assay [15], -83.4% (active); in assay [16], 4.87% (active); in assay [17] it was 74.8%; in assay [18], -40.7% (active). Also, the growth in assay [19] is 40.5%; in assay [20], -53.9% (active).

Regarding `NC(=N\N=C\c1ccccc1O)/C(N)=N/N=C/c1ccccc1O`, the growth in assay [1] is 90.9%; in [2], 96%; in [3], 80.5%; in [4], 84.5%; in assay [5], 70.1%; in assay [6], 76.2%. In addition, the growth is 63.5% in [7]; 73.6% in assay [8]; 85.2% in assay [9]; 97.1% in assay [10]; 80.1% in assay [11]; 71.1% in assay [12]. Moreover, the growth in assay [13] is 79%; in assay [14], 83.6%; in assay [15], 106%; in [16], 78.8%; in assay [17], 77.7%; in [18], 81.3%. The growth in assay [19] is 84.3%; in [20], 79%.

As to `O=C(NC[C@H](O)CN1CCc2ccccc2C1)c1cc(NC2COC2)ncn1`, the growth is 99.7% in assay [1]; 108% in [2]; 93.6% in assay [3]; 92.8% in assay [4]; 97.8% in assay [5]; 112% in [6]. Besides, the growth in [7] is 92%; in [8], 93.4%; in assay [9], 92%; in [10] it was 92.4%; in assay [11] it was 103%; in [12] it was 108%. For the same compound, the growth in assay [13] was 93.3%; in assay [14], 94.6%; in [15], 114%; in [16] it was 86%; in [17] it was 97.7%; in assay [18], 97.4%. Moreover, the growth is 116% in [19] and 92.4% in assay [20].

For the compound `CCOC(=O)c1c(-c2ccc(O)cc2)c(C#N)c2c(C#N)c(N)nn2c1N`, the growth in assay [1] was 72.6%; in assay [2], 69.3%; in [3] it was 95.1%; in assay [4], 66.6%; in [5], 74.3%; in assay [6], 41.7%. For the same compound, the growth in [7] is 39.2%; in [8] it was 80.7%; in [9] it was 93%; in [10], 74.6%; in [11] it was 83%; in assay [12] it was 19.8%. In addition, the growth is 39.4% in [13]; 67% in [14]; 76.2% in assay [15]; 71.8% in [16]; 79.9% in assay [17]; 66.9% in assay [18]. Moreover, the growth in assay [19] was 93%; in assay [20] it was 45.2%.

Regarding `COC(=O)c1ccc(NC(=O)CSc2nc(-c3ccc(F)cc3)nc3ccccc23)cc1`, the growth in assay [1] is 81.7%; in [2], 87.4%; in assay [3], 89.5%; in assay [4], 75.5%; in assay [5] it was 60.7%; in [6] it was 77.7%. Also, the growth in [7] was 76.9%; in [8], 86.1%; in assay [9], 105%; in assay [10], 93.8%; in assay [11] it was 88.7%; in [12], 81.2%. Moreover, the growth in assay [13] is 60.9%; in [14], 58.3%; in assay [15], 109%; in assay [16], 75.8%; in [17], 86.2%; in [18] it was 96.9%. The growth is 102% in assay [19] and 70.2% in [20].

With `O=S(=O)(O)c1ccc(N=NSc2ccc3ccccc3c2)cc1`, the growth in [1] was 93.4%; in assay [2] it was 106%; in assay [3], 92.8%; in assay [4], 108%; in [5], 98.1%; in [6] it was 86.4%. Also, the growth in [7] is 97%; in assay [8] it was 100%; in assay [9], 102%; in assay [10] it was 108%; in [11], 103%; in assay [12] it was 118%. Further, the growth in assay [13] is 92.3%; in assay [14], 102%; in assay [15] it was 117%; in assay [16], 98.8%; in assay [17], 97.4%; in assay [18], 100%. The results for the growth in [19] and in assay [20] were 113% and 92.9%, respectively.
